Assay results as given in PubChem BioAssay (NCATS).
Inconclusive results are not listed. Activity calls are given as the source filed them. Unless noted, calls come from the whole dose curve; as a rule, active = well fitted curve in the direction sought with a large enough effect; inconclusive = small, poorly fitted or top-dose-only effect, or another doubt; inactive = no such curve, though single readings can be large; an effect the other way counts as inactive or inconclusive.

Experiments:
[1] = test system: Zika virus NS2B-NS3 protease (linked construct); assay: Primary screen NINDS Rhodamine qHTS for Zika virus inhibitors (AID 1347160)
How it was run: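 Percent inhibition, normalized to uninhibited and enzyme-free controls, is fitted to a 4-parameter Hill equation. Fluorescence change comes from a 15-min cleavage of 1.5 microM bis-peptide Rhodamine110 substrate by 25 nM linked NS2B-NS3 at room temperature.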

[2] = HPAF-II Cancer Cell Toxicity qHTS against the NCATS CANVASS Library (AID 1347346)
How it was run: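 HPAF-II cells were seeded at 1000 cells/well, allowed to settle for 4 h at 37 degrees C, then exposed to compounds in an 11-point series for 72 h. Viability was read by CellTiter-Glo luminescence.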

[3] = OV-SAHO Cancer Cell Toxicity qHTS against the NCATS CANVASS Library (AID 1347348)
How it was run: (§1)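 ATP content after 72 h treatment, detected by CellTiter-Glo luminescence (15min room-temperature development), reflects cell viability. Wells contained 1000 cells and received compounds at 11 concentrations.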

[4] = Panc-1005 Cancer Cell Toxicity qHTS against the NCATS CANVASS Library (AID 1347349)
How it was run: as §1

[5] = U-118MG Cancer Cell Toxicity qHTS against the NCATS CANVASS Library (AID 1347351)
How it was run: as §1

[6] = A2780 Cisplatin Sensitive Ovarian Cancer Cell Toxicity qHTS against the NCATS CANVASS Library (AID 1347353)
How it was run: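 A2780 cisplatin-sensitive cells (750 per well) were seeded, left 4 h at 37 °C, then pin-dosed in an 11-point series. After 72 h at 37 °C/5% CO2, viability was measured as ATPLite luminescence.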

[7] = UWB1.289-WTBRCA1 Cancer Cell Toxicity qHTS against the NCATS CANVASS Library (AID 1347354)
How it was run: (§2)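 Cells were seeded at 1000 per well and allowed to settle 4 hours at 37 degrees C before pin transfer of compounds as an 11-point series. Viability was read by CellTiter-Glo luminescence after 72 hours' exposure.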

[8] = HEK-293 Cancer Cell Toxicity qHTS against the NCATS CANVASS Library (AID 1347355)
How it was run: as §2

[9] = HPAF-II 24hr Apoptosis Induction qHTS against the NCATS CANVASS Library (AID 1347356)
How it was run: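 HPAF-II cells (500/well) in DMEM + 10% FBS were treated with an 11-point compound series for 24 hours at 37 degrees C. Caspase-3/7 activity was then read by Caspase-Glo DEVD luminescence after 15 min.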

[10] = HEK293 18hr Apoptosis Induction qHTS against the NCATS CANVASS Library (AID 1347357)
How it was run: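 HEK293 cells (500/well, DMEM + 10% FBS) treated with an 11-point series for 18 h at 37 degrees C. Caspase-3/7 activity read by Caspase-Glo luminescence after 15 min at room temperature.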

[11] = HEK293 24hr Apoptosis Induction qHTS against the NCATS CANVASS Library (AID 1347359)
How it was run: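 Caspase-3/7 activation measured as luminescence from the DEVD-based Caspase-Glo reagent, 15 min at room temperature, following 24-hour compound treatment of HEK293 cells.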

[12] = HPAF-II 18hr Apoptosis Induction qHTS against the NCATS CANVASS Library (AID 1347360)
How it was run: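 HPAF-II cells at 500/well were exposed for 18 h at 37 C to an 11-point compound series. Caspase-3/7 activity was read by Caspase-Glo luminescence after 15 min at RT.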

[13] = HEK293 12hr Apoptosis Induction qHTS against the NCATS CANVASS Library (AID 1347361)
How it was run: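 HEK293 cells (500/well) were exposed to an 11-point qHTS concentration series for 12 hours at 37 degrees C. Caspase-3/7 activity was then read by DEVD-substrate luciferase luminescence after 15 min at room temperature.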

[14] = target: Luciferin 4-monooxygenase (Photinus pyralis) (UniProt P08659); assay: Firefly luciferase counterscreen qHTS: Assay Interference Panel against the NCATS CANVASS Library (AID 1347363)
Chain of Luciferin 4-monooxygenase (Photinus pyralis) (P08659 whole entry, looked up): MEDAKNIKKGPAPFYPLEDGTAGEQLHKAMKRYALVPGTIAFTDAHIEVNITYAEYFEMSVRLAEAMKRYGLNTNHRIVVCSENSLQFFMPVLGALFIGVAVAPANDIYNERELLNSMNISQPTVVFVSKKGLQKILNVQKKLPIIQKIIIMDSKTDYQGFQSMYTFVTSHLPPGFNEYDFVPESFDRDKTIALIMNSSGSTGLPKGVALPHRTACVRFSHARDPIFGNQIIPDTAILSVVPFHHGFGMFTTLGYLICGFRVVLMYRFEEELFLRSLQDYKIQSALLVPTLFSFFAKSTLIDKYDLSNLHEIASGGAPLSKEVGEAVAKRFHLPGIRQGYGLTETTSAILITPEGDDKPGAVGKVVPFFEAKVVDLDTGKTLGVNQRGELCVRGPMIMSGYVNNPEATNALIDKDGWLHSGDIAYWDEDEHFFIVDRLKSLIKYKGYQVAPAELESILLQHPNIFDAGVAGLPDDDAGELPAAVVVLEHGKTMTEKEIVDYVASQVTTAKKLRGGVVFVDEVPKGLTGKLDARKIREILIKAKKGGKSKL
How it was run: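 Luminescence inhibition readout: compounds (11-point qHTS) sat 15 min at room temperature with substrate mix (0.013 mM luciferin and ATP), then firefly luciferase was added and signal read 5 min later.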

[15] = KB-8-5-11 Cancer Cell Toxicity qHTS against the NCATS CANVASS Library (AID 1347364)
How it was run: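 KB-8-5-11 cells (500/well) in DMEM + 10% FBS were exposed to compounds in an 11-point qHTS series for 72 hr at 37C, 5% CO2. Viability was read by CellTiter-Glo luminescence.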

[16] = KB-3-1 Cancer Cell Toxicity qHTS against the NCATS CANVASS Library (AID 1347366)
How it was run: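 KB-3-1 cells (500/well) in DMEM with 10% FBS were exposed to compounds for 72 h at 37C. Viability was read by CellTiter-Glo luminescence.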

[17] = qHTS for ATAD5 Agonist screened against the NCATS CANVASS Library (AID 1347367)
How it was run: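 Luciferase reporter under ATAD5 control, stably integrated in HEK293T cells (2000/well). Compounds (11 points) incubated 16 h at 37C; viability read first by CellTiter-Fluor, then luminescence reporting ATAD5 activation. MMS positive control.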

[18] = G06 Cancer Cell Toxicity qHTS against the NCATS CANVASS Library (AID 1347368)
How it was run: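 G06 dog glioma cells seeded at 500 cells/well were exposed to compounds (11-point qHTS series) for 72 hr at 37C, 5% CO2; viability read as ATP content by CellTiterGlo luminescence.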

[19] = MCF7 Cancer Cell Toxicity qHTS against the NCATS CANVASS Library (AID 1347369)
How it was run: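 MCF7 cells (500/well) were exposed 72 h at 37 °C to compounds in an 11-point series. Viability was read as ATP content by CellTiterGlo luminescence.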

[20] = J3T Cancer Cell Toxicity qHTS against the NCATS CANVASS Library (AID 1347371)
How it was run: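 J3T dog glioma cells (500 cells/well) were exposed to compounds in an 11-point series for 72 hr at 37C, 5% CO2. Cytotoxicity was read as ATP content by CellTiterGlo luminescence.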

[21] = target: Nuclear receptor subfamily 1 group I member 3 (Homo sapiens) (UniProt Q14994); assay: qHTS for Constitutive Androstane Receptor (CAR) Antagonist screened against the NCATS CANVASS Library (AID 1347372)
Chain of Nuclear receptor subfamily 1 group I member 3 (Homo sapiens) (Q14994 whole entry, looked up): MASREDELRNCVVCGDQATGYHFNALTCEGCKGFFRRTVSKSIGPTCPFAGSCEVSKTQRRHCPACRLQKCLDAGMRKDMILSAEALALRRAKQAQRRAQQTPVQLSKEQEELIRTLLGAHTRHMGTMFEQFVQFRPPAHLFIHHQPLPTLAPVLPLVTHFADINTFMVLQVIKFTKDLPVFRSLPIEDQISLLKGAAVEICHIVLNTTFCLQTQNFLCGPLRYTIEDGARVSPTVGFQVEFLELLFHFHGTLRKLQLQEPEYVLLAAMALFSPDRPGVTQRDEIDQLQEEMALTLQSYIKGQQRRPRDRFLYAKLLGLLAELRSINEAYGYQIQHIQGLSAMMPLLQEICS
How it was run: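 HepG2-CYP2B6-hCAR double-stable cells plated, 4hr attach; cpd pin-transferred; CITCO 50 nM final; 24hr 37C/5% CO2; CellTiter-Fluor 1hr (fluorescence), then ONE-Glo luminescence.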

[22] = target: Nuclear receptor subfamily 1 group I member 3 (Homo sapiens) (UniProt Q14994); assay: qHTS for Constitutive Androstane Receptor (CAR) Agonist screened against the NCATS CANVASS Library (AID 1347373)
How it was run: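 HepG2 cells stably expressing hCAR and a CYP2B6-2.2kb luciferase reporter were treated for 24hr at 37C with compounds (11-point qHTS) in the presence of 1.5uM PK11195. Reporter activation was read by ONE-Glo luminescence.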

[23] = qHTS for Hypoxia signaling pathway (HIF-1) antagonists against the NCATS CANVASS Library (AID 1347374)
How it was run: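 HRE-bla ME-180 cells (2,000/well, 0.5% dialyzed FBS) were pre-incubated 5 h, then given an 11-point compound series plus CoCl2 (60 uM solution as added) for 17 h at 37C. CCF4 β-lactamase read (ex 405, em 460/530 nm) after 2 h at RT.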

[24] = qHTS for Hypoxia signaling pathway (HIF-1) agonists against the NCATS CANVASS Library (AID 1347375)
How it was run: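 HRE-bla ME-180 cells (beta-lactamase reporter under hypoxia responsive element) in 0.5% dialyzed FBS medium, 5 h at 37C, then compound 17 h, 11-point qHTS series. CCF4-AM FRET substrate 2 h RT; 460/530 nm emission read.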

[25] = 10-beta competent E. coli microbial cell viability qHTS against the NCATS CANVASS Library (AID 1347376)
How it was run: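 10-beta competent E. coli (0.9 OD culture diluted to 0.2 OD) exposed to compounds in an 11-point qHTS series, incubated overnight at 37C, 5% CO2. Viability read as ATP by BacTiter-Glo luminescence after 20 min at room temperature.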

[26] = qHTS for Inflammasome Signaling Inhibitors: IL-1-beta AlphaLISA screen against the NCATS CANVASS Library (AID 1347379)
How it was run: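 Human THP-1 cells were pretreated 1 hr at 37 °C with compounds (up to 57.5 uM final), then stimulated with LPS (250 ng/mL final) and ATP (1.25 mM final). Secreted IL-1B was read by AlphaLISA after 16 hr.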

[27] = Inflammasome Signaling qHTS Counterscreen: IL-1-beta AlphaLISA counterscreen against the NCATS CANVASS Library (AID 1347381)
How it was run: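 To flag interference with the AlphaLISA read-out, a known amount of purified IL-1-beta (4 pg) replaced cell supernatant. Detection used anti-IL-1-beta acceptor beads, biotinylated antibody and streptavidin donor beads at room temperature.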

[28] = qHTS for Activators of p53 Stress Response Pathway screened against the NCATS CANVASS Library (AID 1347388)
How it was run: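 Beta-lactamase reporter driven by p53 response elements in HCT-116 cells, read as the 460 nm/530 nm emission ratio after CCF4 loading, following 16 h of exposure to an 11-point series. Cell viability was measured in the same wells by CellTiter-Glo luminescence.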

[29] = Secretion counterscreen for inhibitors of the SERCaMP assay screened against the NCATS CANVASS Library (AID 1347390)
How it was run: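 SH-SY5Y cells with constitutively secreted GLuc reporter, 1000 cells/well, treated 20 h at 37C with compounds at 0.001 - 77 uM final; secreted luciferase read as luminescence after coelenterazine; Brefeldin A as positive control.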

[30] = qHTS for activators of dead-cell proteases activity screened against the NCATS CANVASS Library (AID 1347392)
How it was run: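 Compounds are pin-transferred onto attached HepG2 cells, giving 11 final concentrations. After 5 h at 37C, AAF-aminoluciferin reagent is added and luminescence is recorded at room temperature.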

[31] = qHTS for inhibitors of ER calcium dysfunction: SERCaMP assay screened against the NCATS CANVASS Library (AID 1347393)
How it was run: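 Thapsigargin-induced ER calcium depletion drives GLuc-SERCaMP secretion from SH-SY5Y cells; compounds given 16 h beforehand were scored by lowered coelenterazine luminescence after 4 h challenge.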

[32] = Vero-766 cells viability qHTS against the NCATS CANVASS Library: Counterscreen for Zika virus inhibition assay (AID 1347394)
How it was run: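 Vero 766 cells (1000/well), without Zika virus, were exposed to compounds for 72 h at 37C. Viability was measured by CellTiter Glo luminescence. Media-only wells served as 100% inhibition.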

[33] = qHTS for inhibitors of Wild type Zika virus screened against the NCATS CANVASS Library (AID 1347396)
How it was run: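 Using ATP-based luminescence (CellTiter Glo), this screen scores rescue of Vero 766 cells from wild-type Zika killing at 72 h post-infection. Compounds are tested in a concentration series.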

[34] = Redox Reaction Profiling qHTS: Assay Interference Panel against the NCATS CANVASS Library (AID 1347401)
How it was run: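 Cell-free redox surrogate: 5 uM resazurin + 200 uM DTT, 50 mM HEPES pH 7.3/50 mM NaCl; cpds pinned, 11-pt qHTS; Ex525/Em598 read t0 and t=15 min, dark.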

[35] = qHTS for inhibitors of Rabies Virus screened against the NCATS CANVASS Library (AID 1347402; calls by dose curve)

Measured: Potency

CO[C@@H](/C=C/CC/C=C/C(=O)O)[C@@H](O)[C@H](C)/C=C(\C)[C@@H](O)[C@H](C)C(=O)CCCC1CC(=O)NC(=O)C1
inactive: all assays above
